Test results reported in PubChem BioAssay (Tox21).
Inconclusive results are not listed. Activity calls are given as the source filed them. Unless noted, the call rests on the fitted dose curve; in most records, active means well fitted curve in the direction sought with a large enough effect in the repeat runs; inconclusive means weak or mixed curves; inactive means no such curve, though single readings can be large; an effect the other way counts as inactive or inconclusive.

Key:
[1] = molecular target: Progesterone receptor (Homo sapiens) (UniProt P06401); assay: qHTS assay to identify small molecule antagonists of the progesterone receptor (PR) signaling pathway (AID 1346795; active means well fitted inhibition curve with a large enough effect in the signal ratio in the repeat runs, not every such curve was filed as active; the % refers to the signal ratio)
Procedure, shortened: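 After 6 hr plating at 37C in 2% stripped-serum medium, PR-UAS-bla HEK293T cells got compounds, then 1 nM R5020. Sixteen hours later, LiveBLAzer substrate was applied for 2 hr at room temperature and fluorescence was recorded.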

[2] = qHTS assay to identify small molecule antagonists of the progesterone receptor (PR) signaling pathway - cell viability counter screen (AID 1346798); further: series mostly up to about 92 µM; nearly all actives have a fitted effect of over 50% in size
Procedure, shortened: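 Viability was determined by ATP-based luminescence (CellTiter-Glo) in PR-UAS-bla HEK293T cells cultured in 2% charcoal-stripped serum and incubated 16 hr with compounds under R5020 stimulation.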

[3] = qHTS assay to identify small molecule agonists of the progesterone receptor (PR) signaling pathway - cell viability counter screen (AID 1346799; calls by dose curve; further: nearly all actives have a fitted effect of over 45% in size)
Procedure, shortened: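 Viability was scored by ATP luminescence (CellTiter-Glo, 30 min, room temperature) in the same wells used for the reporter readout, after 16 hr compound exposure of PR-UAS-bla HEK293T cells.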

[4] = qHTS assay to identify small molecule antagonists of the TGF-beta/Smad signaling pathway - cell viability counter screen (AID 1346824); further: nearly all actives have a fitted effect of over 50% in size
Procedure, shortened: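 Cytotoxicity counter-screen run in the same wells as the beta-lactamase Smad reporter read: CellTiter-Glo luminescence after 30 min at room temperature. HEK 293T SBE-bla cells had 5 hr compound exposure at 37 C with TGF-beta1 (0.25 ng/mL stock).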

[5] = qHTS assay to identify small molecule agonists of the TGF-beta/Smad signaling pathway - cell viability counter screen (AID 1346829); further: top concentration of the series differs between compounds; nearly all actives have a fitted effect of over 45% in size
Procedure, shortened: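 Same-well cytotoxicity: CellTiter-Glo added after the 2 hr room-temperature beta-lactamase substrate step, luminescence measured 30 min later; cells had 5 hr of compound at 37 C.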

[6] = qHTS assay to identify small molecule agonists of the TGF-beta/Smad signaling pathway (AID 1346859; active means well fitted activation curve with a large enough effect in the signal ratio in the repeat runs, not every such curve was filed as active; the % refers to the signal ratio; further: series mostly up to about 77 µM)
Procedure, shortened: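 Dual-wavelength fluorescence (460/530 nm emission) quantified beta-lactamase expression under the Smad binding element in HEK 293T cells following 5 hr compound treatment at 37 C.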

[7] = molecular target: Thyrotropin-releasing hormone receptor (Homo sapiens) (UniProt P34981); assay: qHTS assay to identify small molecule antagonists of the thyrotropin-releasing hormone receptor (TRHR) signaling pathway (AID 1346877; active means well fitted inhibition curve with a large enough effect in the repeat runs, not every such curve was filed as active; further: series mostly up to about 51 µM)
Procedure, shortened: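 Antagonist mode: after a 5 min room-temperature compound exposure, cells were stimulated with 1 nM (final) TRH. Dye-loaded TRHR-HEK293 cells were used, and calcium-dependent fluorescence was followed for 3 min, with 15-point titrations run in triplicate.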

[8] = molecular target: Thyrotropin-releasing hormone receptor (Homo sapiens) (UniProt P34981); assay: qHTS assay to identify small molecule agonists of the thyrotropin-releasing hormone receptor (TRHR) signaling pathway (AID 1346891; calls by dose curve;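 further: HEK293 cells expressing TRHR with calcium dye readout; series mostly up to about 58 µM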)
Procedure, shortened: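 Kinetic fluorescence (3 min, 1 s intervals) reported intracellular calcium after compound transfer onto TRHR-Hek293 cells pre-loaded with dye for 2 h at 37 °C.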

[9] = Human pregnane X receptor (PXR) small molecule agonists, qHTS cell viability counter screen (AID 1346977); further: nearly all actives have a fitted effect of over 50% in size
Procedure, shortened: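 HepG2 cells stably carrying the PXR-Luc reporter are cultured with 5% charcoal-stripped FBS and treated with compounds for 24hr. CellTiter-Fluor is added at 23hr and fluorescence is read after 1hr.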

[10] = Caspase-3/7 induction in HepG2 cells by small molecules, qHTS assay (AID 1346978); further: nearly all actives have a fitted effect of over 15% in size
Procedure, shortened: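 Caspase-3/7 induction was measured by Caspase-Glo 3/7 luminescence (30 min, room temperature) after a 17 hr compound exposure of wild-type HepG2 cells seeded at 2,000 per well and pre-incubated 5 hr.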
On the % scale 0 is the no-effect control and ±100 the full control effect.

Thyrotropin-releasing hormone receptor (Homo sapiens), sequence (P34981 whole entry, looked up): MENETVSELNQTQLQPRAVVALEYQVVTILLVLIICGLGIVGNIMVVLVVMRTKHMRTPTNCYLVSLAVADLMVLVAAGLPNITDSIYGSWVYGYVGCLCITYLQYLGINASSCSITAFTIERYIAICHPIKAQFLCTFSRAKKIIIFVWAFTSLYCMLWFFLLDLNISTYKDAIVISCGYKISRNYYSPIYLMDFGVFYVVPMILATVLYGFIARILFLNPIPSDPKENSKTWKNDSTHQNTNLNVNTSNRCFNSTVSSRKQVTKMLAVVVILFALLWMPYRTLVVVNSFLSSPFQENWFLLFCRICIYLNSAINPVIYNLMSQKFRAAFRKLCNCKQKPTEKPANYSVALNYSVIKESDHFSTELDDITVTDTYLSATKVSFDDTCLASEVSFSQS
Progesterone receptor (Homo sapiens), sequence (P06401 whole entry, looked up): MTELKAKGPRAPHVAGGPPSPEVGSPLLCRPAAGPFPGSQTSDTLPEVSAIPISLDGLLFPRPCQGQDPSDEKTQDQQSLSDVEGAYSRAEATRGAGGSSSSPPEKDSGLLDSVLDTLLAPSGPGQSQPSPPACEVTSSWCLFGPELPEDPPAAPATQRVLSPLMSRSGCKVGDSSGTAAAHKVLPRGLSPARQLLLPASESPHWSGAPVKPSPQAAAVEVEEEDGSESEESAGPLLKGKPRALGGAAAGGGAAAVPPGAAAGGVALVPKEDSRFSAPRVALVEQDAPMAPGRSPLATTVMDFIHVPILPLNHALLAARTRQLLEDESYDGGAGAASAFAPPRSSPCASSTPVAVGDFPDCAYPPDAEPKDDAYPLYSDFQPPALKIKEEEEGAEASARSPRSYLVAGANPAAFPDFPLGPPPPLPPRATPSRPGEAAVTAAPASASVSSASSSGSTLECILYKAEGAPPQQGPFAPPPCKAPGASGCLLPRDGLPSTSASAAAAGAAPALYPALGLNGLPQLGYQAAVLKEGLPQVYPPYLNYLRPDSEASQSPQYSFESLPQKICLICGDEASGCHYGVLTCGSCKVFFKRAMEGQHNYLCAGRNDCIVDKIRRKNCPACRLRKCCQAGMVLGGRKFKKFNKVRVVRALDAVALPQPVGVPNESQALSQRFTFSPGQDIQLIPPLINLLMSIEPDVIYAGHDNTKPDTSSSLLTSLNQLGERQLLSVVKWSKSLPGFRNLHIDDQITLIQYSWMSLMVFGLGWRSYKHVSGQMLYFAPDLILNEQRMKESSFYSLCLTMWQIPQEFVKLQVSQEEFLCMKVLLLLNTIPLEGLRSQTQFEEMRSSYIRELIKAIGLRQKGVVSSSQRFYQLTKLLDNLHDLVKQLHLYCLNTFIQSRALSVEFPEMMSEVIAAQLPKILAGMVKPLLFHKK

CCNC(=O)C1CC(C)CCC1C(C)C (stereo not drawn)
inactive: Potency [1] | Potency [2] | Potency [3] | outcome [4] | outcome [5] | outcome [6] | outcome [7] | outcome [8] | Potency [9]

C[C@H](CCC(=O)O)[C@H]1CC[C@H]2[C@@H]3C(=O)C[C@@H]4CC(=O)CC[C@]4(C)[C@H]3CC(=O)[C@]12C
inactive: Potency [1] | Potency [2] | Potency [3] | outcome [4] | outcome [5] | outcome [6] | outcome [7] | outcome [8] | Potency [9] | Potency [10]

C=COCCOCCOCCOC=C
inactive: Potency [1] | Potency [2] | Potency [3] | outcome [4] | outcome [5] | outcome [6] | outcome [7] | outcome [8] | Potency [9]

CC(C)NCC(O)COc1ccc(COCCOC(C)C)cc1 (stereo not drawn)
inactive: Potency [1] | Potency [2] | Potency [3] | outcome [4] | outcome [5] | outcome [6] | outcome [7] | outcome [8] | Potency [9] | Potency [10]

O=C1O[C@@H]2[C@@H](O)[C@H](O)O[C@@H]2[C@H]1O
inactive: Potency [1] | Potency [2] | Potency [3] | outcome [4] | outcome [5] | outcome [6] | outcome [7] | outcome [8] | Potency [9] | Potency [10]

Cc1ccc2c(c1)OCC(=O)CO2
inactive: Potency [1] | Potency [2] | Potency [3] | outcome [4] | outcome [5] | outcome [6] | outcome [7] | outcome [8] | Potency [9]

O=C(NCCc1c[nH]c2ccccc12)c1cccnc1
inactive: Potency [1] | Potency [2] | Potency [3] | outcome [4] | outcome [5] | outcome [6] | outcome [7] | outcome [8] | Potency [9] | Potency [10]

CC/C=C\CC1=C(C)CCC1=O
inactive: Potency [1] | Potency [2] | Potency [3] | outcome [4] | outcome [5] | outcome [6] | outcome [7] | outcome [8] | Potency [9] | Potency [10]

CCCCCCOC(=O)CC
inactive: Potency [1] | Potency [2] | Potency [3] | outcome [4] | outcome [5] | outcome [6] | outcome [7] | outcome [8] | Potency [9] | Potency [10]

O=C1c2ccccc2C(=O)c2cc(S(=O)(=O)O)ccc21
inactive: Potency [1] | Potency [2] | Potency [3] | outcome [4] | outcome [5] | outcome [6] | outcome [7] | outcome [8] | Potency [9] | Potency [10]

BrCCCCCBr
inactive: Potency [1] | Potency [2] | Potency [3] | outcome [4] | outcome [5] | outcome [6] | outcome [7] | outcome [8] | Potency [9] | Potency [10]

C=C(C)C(=O)OCCN(CC)CC
inactive: Potency [1] | Potency [2] | Potency [3] | outcome [4] | outcome [5] | outcome [6] | outcome [7] | outcome [8] | Potency [9] | Potency [10]

CCOC(=O)c1ccc(OC(=O)CCCCCN=C(N)N)cc1
inactive: Potency [1] | Potency [2] | Potency [3] | outcome [4] | outcome [5] | outcome [6] | outcome [7] | outcome [8] | Potency [9]

Oc1ccccc1-c1nnco1
inactive: Potency [1] | Potency [2] | Potency [3] | outcome [4] | outcome [5] | outcome [6] | outcome [7] | outcome [8] | Potency [9] | Potency [10]

COc1cc2c(cc1OC)[C@@H]1CC(=O)[C@@H](CC(C)C)CN1CC2
inactive: Potency [1] | Potency [2] | Potency [3] | outcome [4] | outcome [5] | outcome [6] | outcome [7] | outcome [8] | Potency [9]

O=S(O)(O)=S
inactive: activity change, negative = inhibition [1] 2.55% [at 8.39 µM] | activity change, negative = cytotoxicity [2] 5.98% [at 8.39 µM] | activity change, negative = cytotoxicity [3] -1.49% [at 8.39 µM] | viability change, negative = cytotoxic [4] -0.132% [at 6.97 µM] | activity change, negative = cytotoxicity [5] 1.63% [at 6.97 µM] | activation [6] 3.3% [at 6.97 µM] | activity, negative = inhibition [7] 1.85% [at 4.65 µM] | activation [8] 0.644% [at 5.23 µM] | activity change, negative = cytotoxicity [9] -0.159% [at 8.39 µM] | caspase activation [10] 0.115% [at 8.39 µM]

O=C(O)c1cc(Cl)cc([N+](=O)[O-])c1Cl
inactive: Potency [1] | Potency [2] | Potency [3] | outcome [4] | outcome [5] | outcome [6] | outcome [7] | outcome [8] | Potency [9] | Potency [10]

CNS(=O)(=O)CCc1ccc2[nH]cc(C3CCN(C)CC3)c2c1
inactive: Potency [1] | Potency [2] | Potency [3] | outcome [4] | outcome [5] | outcome [6] | outcome [7] | outcome [8] | Potency [9]

CC(C)=CCOC(=O)c1ccccc1
inactive: Potency [1] | Potency [2] | Potency [3] | outcome [4] | outcome [5] | outcome [6] | outcome [7] | outcome [8] | Potency [9] | Potency [10]

CCCCCCCC/C=C\CCCCCCCC(=O)OCCCC
inactive: activity change, negative = inhibition [1] -2.42% [at 18.9 µM] | activity change, negative = cytotoxicity [2] 0.852% [at 18.9 µM] | activity change, negative = cytotoxicity [3] 0% [at 19 µM] | viability change, negative = cytotoxic [4] 2.1% [at 15.8 µM] | activity change, negative = cytotoxicity [5] 0.118% [at 15.8 µM] | activation [6] -1.96% [at 15.8 µM] | activity, negative = inhibition [7] 8.97% [at 10.5 µM] | activation [8] 0.159% [at 11.8 µM] | activity change, negative = cytotoxicity [9] 1.78% [at 19 µM] | caspase activation [10] 0.919% [at 19 µM]

COP(=O)(OC)OC(c1ccc(Cl)cc1)P(=O)(OC)OC (stereo not drawn)
inactive: Potency [1] | Potency [2] | Potency [3] | outcome [4] | outcome [5] | outcome [6] | outcome [7] | outcome [8] | Potency [9] | Potency [10]

CCCCCCCCC1CCC(=O)O1 (stereo not drawn)
inactive: Potency [1] | Potency [2] | Potency [3] | outcome [4] | outcome [5] | outcome [6] | outcome [7] | outcome [8] | Potency [9]
